Inconclusive results are not listed. Active and inactive are the calls of the source. How the source made its calls: active means hit-call score of the fitted dose curve at least 0.9, where 1 is the maximum; inconclusive means response in the unintended direction; inactive means score below 0.9.

Chain of Estrogen receptor beta (Homo sapiens) (Q92731 whole entry, looked up, the tested form may be a part): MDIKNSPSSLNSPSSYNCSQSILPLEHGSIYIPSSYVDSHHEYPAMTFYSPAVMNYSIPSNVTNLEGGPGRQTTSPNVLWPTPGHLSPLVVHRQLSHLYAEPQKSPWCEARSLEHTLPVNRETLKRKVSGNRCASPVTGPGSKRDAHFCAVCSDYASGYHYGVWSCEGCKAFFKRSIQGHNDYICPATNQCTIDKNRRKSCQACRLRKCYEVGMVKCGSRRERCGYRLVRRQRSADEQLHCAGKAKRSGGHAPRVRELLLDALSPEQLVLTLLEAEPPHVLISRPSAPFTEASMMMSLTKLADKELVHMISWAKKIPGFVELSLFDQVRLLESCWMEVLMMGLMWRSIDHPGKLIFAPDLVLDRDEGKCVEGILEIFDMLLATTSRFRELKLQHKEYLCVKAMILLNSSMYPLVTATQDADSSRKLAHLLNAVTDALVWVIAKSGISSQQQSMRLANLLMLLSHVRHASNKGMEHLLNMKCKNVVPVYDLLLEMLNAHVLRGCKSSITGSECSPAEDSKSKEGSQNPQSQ
Chain of PGR (gene 5241) (P06401 whole entry, looked up): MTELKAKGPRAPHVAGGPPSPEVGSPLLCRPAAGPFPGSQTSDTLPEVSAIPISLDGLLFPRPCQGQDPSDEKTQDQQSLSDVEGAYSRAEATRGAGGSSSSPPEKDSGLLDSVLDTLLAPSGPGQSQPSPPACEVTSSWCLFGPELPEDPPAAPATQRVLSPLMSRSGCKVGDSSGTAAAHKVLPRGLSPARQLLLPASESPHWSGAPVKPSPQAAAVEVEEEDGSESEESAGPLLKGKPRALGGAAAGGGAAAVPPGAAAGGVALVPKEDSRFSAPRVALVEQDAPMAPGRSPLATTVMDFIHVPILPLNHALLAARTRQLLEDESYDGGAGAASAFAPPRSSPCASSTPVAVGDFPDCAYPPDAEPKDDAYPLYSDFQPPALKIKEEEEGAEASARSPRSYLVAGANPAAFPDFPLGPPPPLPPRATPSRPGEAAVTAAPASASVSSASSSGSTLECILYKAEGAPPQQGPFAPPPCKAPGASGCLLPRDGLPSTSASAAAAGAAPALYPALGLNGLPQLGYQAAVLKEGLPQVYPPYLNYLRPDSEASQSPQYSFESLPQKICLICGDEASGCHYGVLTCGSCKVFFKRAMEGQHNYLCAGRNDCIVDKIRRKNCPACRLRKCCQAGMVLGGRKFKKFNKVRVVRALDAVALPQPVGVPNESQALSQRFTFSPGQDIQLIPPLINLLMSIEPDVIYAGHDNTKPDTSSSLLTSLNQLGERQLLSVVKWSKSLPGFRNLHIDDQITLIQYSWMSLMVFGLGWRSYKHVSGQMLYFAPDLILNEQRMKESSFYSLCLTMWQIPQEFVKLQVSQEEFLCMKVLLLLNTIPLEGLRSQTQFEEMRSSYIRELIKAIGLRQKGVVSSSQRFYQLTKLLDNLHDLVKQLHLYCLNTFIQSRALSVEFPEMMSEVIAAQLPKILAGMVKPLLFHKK
Chain of Glucocorticoid receptor (Homo sapiens) (P04150 whole entry, looked up): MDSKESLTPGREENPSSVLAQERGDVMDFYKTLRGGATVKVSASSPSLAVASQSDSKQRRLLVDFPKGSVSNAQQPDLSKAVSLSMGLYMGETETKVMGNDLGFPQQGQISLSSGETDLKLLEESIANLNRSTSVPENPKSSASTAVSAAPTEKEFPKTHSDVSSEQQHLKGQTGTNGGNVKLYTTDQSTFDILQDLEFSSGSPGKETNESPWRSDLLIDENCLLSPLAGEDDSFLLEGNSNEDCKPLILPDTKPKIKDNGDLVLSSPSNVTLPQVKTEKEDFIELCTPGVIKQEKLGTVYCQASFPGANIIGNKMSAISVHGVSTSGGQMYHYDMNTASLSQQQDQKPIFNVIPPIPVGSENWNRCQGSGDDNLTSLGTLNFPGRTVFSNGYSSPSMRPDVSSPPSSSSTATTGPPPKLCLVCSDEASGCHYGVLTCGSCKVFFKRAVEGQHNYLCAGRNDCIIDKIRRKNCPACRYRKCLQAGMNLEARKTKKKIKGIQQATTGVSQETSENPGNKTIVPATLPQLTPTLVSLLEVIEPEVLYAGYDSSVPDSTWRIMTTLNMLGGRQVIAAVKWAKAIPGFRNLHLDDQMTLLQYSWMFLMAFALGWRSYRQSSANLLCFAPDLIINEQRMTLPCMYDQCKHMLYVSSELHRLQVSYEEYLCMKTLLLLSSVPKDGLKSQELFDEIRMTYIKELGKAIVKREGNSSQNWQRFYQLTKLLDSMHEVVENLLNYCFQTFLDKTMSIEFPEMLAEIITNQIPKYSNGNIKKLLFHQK

The target of the first test is Estrogen receptor (Homo sapiens) + Estrogen receptor beta (Homo sapiens) (UniProt P03372+Q92731). As to the kind of experiment: OT_ER_ERaERb_1440: Odyssey Thera (OT) 24-hour HEK293T Protein-Complementation Assay for Estrogen Receptor-alpha/-beta Homodimer (AID 2283356).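 Further: heteromer of ER alpha and ER beta binding domains; hits raise reporter fluorescence and both agonists and antagonists give an increase.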 The protocol: OT_ER_ERaERb_1440 is a cell-based assay that uses HEK293T, a human kidney cell line, with measurements taken at 24 hours after chemical dosing in a 384-well plate.OT_ER_ERaERb_1440 is one of one assay component(s) measured or calculated from the OT_ER_ERaERb_1440 assay. It is designed to make measurements of protein fragment complementation, a form of binding reporter, as detected with fluorescence intensity signals by Protein-fragment Complementation technology.Data from the assay component OT_ER_ERaERb_1440 was analyzed into 1 assay endpoint. This assay endpoint, OT_ER_ERaERb_1440, was analyzed in the positive analysis fitting direction relative to DMSO as the negative control and baseline of activity. Using a type of binding reporter, measures of receptor for gain-of-signal activity can be used to understand the binding at the pathway-level as they relate to the gene ESR1 and ESR2. Furthermore, this assay endpoint can be referred to as a primary readout, because the performed assay has only produced 1 assay endpoint. To generalize the intended target to other relatable targets, this assay endpoint is annotated to the nuclear receptor intended target family, where the subfamily is steroidal.
Chain of Estrogen receptor (Homo sapiens) + Estrogen receptor beta (Homo sapiens) (P03372 whole entry, looked up, the tested form may be a part): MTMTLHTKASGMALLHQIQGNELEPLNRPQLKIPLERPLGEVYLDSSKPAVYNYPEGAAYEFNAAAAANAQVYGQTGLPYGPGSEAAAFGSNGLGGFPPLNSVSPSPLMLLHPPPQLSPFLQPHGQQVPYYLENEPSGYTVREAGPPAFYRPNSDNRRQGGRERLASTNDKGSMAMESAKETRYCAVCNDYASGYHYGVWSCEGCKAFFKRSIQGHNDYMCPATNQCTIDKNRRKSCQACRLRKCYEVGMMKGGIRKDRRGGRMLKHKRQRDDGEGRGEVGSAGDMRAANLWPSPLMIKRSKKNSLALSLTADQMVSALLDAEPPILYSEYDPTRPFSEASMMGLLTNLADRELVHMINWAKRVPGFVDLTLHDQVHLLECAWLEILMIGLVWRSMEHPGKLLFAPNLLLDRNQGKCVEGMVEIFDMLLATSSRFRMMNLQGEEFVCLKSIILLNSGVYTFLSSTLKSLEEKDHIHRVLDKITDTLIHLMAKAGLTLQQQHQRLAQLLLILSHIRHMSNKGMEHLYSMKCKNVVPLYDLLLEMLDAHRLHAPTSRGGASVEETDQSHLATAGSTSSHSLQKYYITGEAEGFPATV
Chain of Estrogen receptor (Homo sapiens) + Estrogen receptor beta (Homo sapiens) (Q92731 whole entry, looked up, the tested form may be a part): as the sequence (Q92731 whole entry, looked up, the tested form may be a part) above
Protein-fragment complementation assay, or PCA, is a method for the identification and quantification of protein-protein interactions. In the PCA, the proteins of interest ("bait" and "prey") are each covalently linked to fragments of a third protein (e.g. DHFR, which acts as a "reporter"). Interaction between the bait and the prey proteins brings the fragments of the reporter protein in close proximity to allow them to form a functional reporter protein whose activity can be measured. The OT ER alpha / ER beta assay is a heterodimer PCA of the ligand binding domain (LBD) of ER alpha (amino acids 310-547) and human ER beta (amino acids 263-489) stably expressed in HEK293T cells. […] Fluorescent signal in the basal state of the assay is very low and is primarily punctuate and cytoplasmic. Modulation of this assay is quantified as an increase in mean fluorescence intensity in the nucleus (for agonists) or in the nucleus and cytoplasm (antagonists) relative to vehicle controls, and can be quantified on a high content imaging device or a laser scanning cytometer. The latter instrument is favored for this assay because of the rapid mode of data acquisition, the ability to acquire data from the entire cell population in a well (as opposed to a fraction of the well on the high content devices) and the larger dynamic range typically achieved with this instrument. To assess sensitivity of the ER alpha/ER beta LBD assay to ligand, cells were treated with the ER agonist 17- beta-estradiol (E2) in 10-point concentration- response format for 24 hours and monitored response on a laser scanning plate cytometer (Acumen eX3; TTP Lab Tech).
As for `CSc1nc(NC(C)C)nc(NC(C)C)n1`, the result was inactive.
The same measure, in the same setting: the result for `CCc1cccc(CC)c1N(COC)C(=O)CCl` reads “inactive”; that for `Nc1c(Cl)cc([N+](=O)[O-])cc1Cl`, “inactive”.
As for `CNC(=O)ON=C(SC)C(=O)N(C)C`, the outcome was inactive.
For `COP(=O)(OC)OC(Br)C(Cl)(Cl)Br` (centres undefined), the outcome was inactive.
Usually AC50 stands for the concentration giving half of the maximal activity seen. As for `Cc1cc(C2CC2)nc(Nc2ccccc2)n1`, the AC50 was 40 µM (active).
As for `CCCCOC(=O)[C@@H](C)Oc1ccc(Oc2ccc(C#N)cc2F)cc1`, the outcome was inactive.

In a further test the target is Estrogen receptor beta (Homo sapiens) (UniProt Q92731). In words: OT_ER_ERbERb_0480: Odyssey Thera (OT) 8-hour HEK293T Protein-Complementation Assay for Estrogen Receptor-beta/-beta Homodimer (AID 2283357).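 Further: active means signal gain over DMSO baseline.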 Put shortly:
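Cells (HEK293T, stable ER-beta LBD PCA pair) are treated 8 hours, fixed and Draq5-stained; signal is fluorescence intensity increase relative to vehicle, fitted in the gain direction.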
As for `CCc1cccc(C)c1N(C(=O)CCl)C(C)COC` (centres undefined), the compound was classed as inactive.
`Cc1ccn2nc(S(=O)(=O)Nc3c(F)cccc3F)nc2n1`: the call was inactive.
Still for that read-out and setting: the result for `COc1cccc(C(=O)NN(C(=O)c2cc(C)cc(C)c2)C(C)(C)C)c1C` reads “inactive”.
Same read-out and setting: the result for `CSc1nc(NC(C)C)nc(NC(C)C)n1` reads “inactive”.
In the case of `CN(C)C(=O)Nc1cccc(C(F)(F)F)c1`, the outcome was inactive.
On the same count and under the same terms, the result for `CC(C)N(C(=O)SCC(Cl)=C(Cl)Cl)C(C)C` reads “inactive”.
Still for that read-out and setting: the result for `CSC1=N[C@@](C)(c2ccccc2)C(=O)N1Nc1ccccc1` reads “inactive”.
With `CCCCSP(=O)(SCCCC)SCCCC`, the compound was classed as inactive.
On the same count and under the same terms, the result for `CCNc1nc(Cl)nc(NC(C)(C)C#N)n1` reads “inactive”.
On to `CCOC(=O)CC(SP(=O)(OC)OC)C(=O)OCC` (centres undefined), for which the call was inactive.
The same measure, in the same setting: the result for `CC(Oc1cccc(Cl)c1)C(=O)O` (centres undefined) reads “inactive”.
Same read-out and setting: the result for `CC1=NNC(=O)N(/N=C/c2cccnc2)C1` reads “inactive”; that for `CCOP(=O)(NC(C)C)Oc1ccc(SC)c(C)c1` (centres undefined), “inactive”.
On the same count and under the same terms, the result for `CCOP(=S)(OCC)SCCSCC` reads “inactive”; that for `Nc1c(Cl)cc([N+](=O)[O-])cc1Cl`, “inactive”; that for `CNC(=O)ON=C(SC)C(=O)N(C)C`, “inactive”.
As to `N#CSCSC#N`, the result was inactive.
For the compound `CC(C1CC1)C(O)(Cn1cncn1)c1ccc(Cl)cc1` (centres undefined), the AC50 was 29.6 µM (active).
Still for that read-out and setting: the result for `Cc1cc(C2CC2)nc(Nc2ccccc2)n1` reads 50 µM (active).
Consider `CCCCOC(=O)c1ccccc1C(=O)O`, for which the outcome was inactive.
In the case of `CN(C)NC(=O)CCC(=O)O`, the concentration at half-maximal activity (AC50) was 50 µM (active).
Regarding `Nc1nc(N)nc(NC2CC2)n1`, the compound was called inactive.
On to `COc1ccc(C(=CC(=O)N2CCOCC2)c2ccc(Cl)cc2)cc1OC`, for which the result was inactive.
As for `CCCCOC(=O)[C@@H](C)Oc1ccc(Oc2ccc(C#N)cc2F)cc1`, the outcome was inactive.
Take `CNc1cnn(-c2cccc(C(F)(F)F)c2)c(=O)c1Cl`: the outcome was inactive.
Turning to `CSc1nnc(C(C)(C)C)c(=O)n1N`, the compound was called inactive.
For `CCCCN(CC)c1c([N+](=O)[O-])cc(C(F)(F)F)cc1[N+](=O)[O-]`, the compound was called inactive.

The target in a further test is Retinoic acid receptor alpha (Homo sapiens) (UniProt P10276). In words: NVS_NR_hRAR_Antagonist: NovaScreen (NVS) Nuclear Receptor Binding Assay for human Retinoic Acid Alpha Receptor Antagonism (RAR) (AID 2283358). The procedure, abridged: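 TR-FRET, cell-free, antagonist format; 2 h incubation after dosing; DMSO = baseline; signal loss fitted; 25 uM duplicate primary, then conc. series.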
Chain of Retinoic acid receptor alpha (Homo sapiens) (P10276 whole entry, looked up): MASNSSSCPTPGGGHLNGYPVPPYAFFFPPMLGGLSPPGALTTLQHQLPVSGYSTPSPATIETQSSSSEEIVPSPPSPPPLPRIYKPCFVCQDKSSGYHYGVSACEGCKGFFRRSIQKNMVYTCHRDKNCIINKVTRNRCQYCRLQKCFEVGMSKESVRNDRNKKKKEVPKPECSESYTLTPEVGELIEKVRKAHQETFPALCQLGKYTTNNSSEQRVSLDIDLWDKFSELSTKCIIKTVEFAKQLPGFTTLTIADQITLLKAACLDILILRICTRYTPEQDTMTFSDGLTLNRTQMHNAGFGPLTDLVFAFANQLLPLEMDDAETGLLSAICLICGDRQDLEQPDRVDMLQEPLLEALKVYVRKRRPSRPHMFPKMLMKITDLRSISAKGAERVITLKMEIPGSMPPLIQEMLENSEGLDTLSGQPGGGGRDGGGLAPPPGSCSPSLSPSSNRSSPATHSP
In the case of `CCc1cccc(C)c1N(C(=O)CCl)C(C)COC` (centres undefined), the compound was classed as inactive.
On the same count and under the same terms, the result for `COc1cccc(C(=O)NN(C(=O)c2cc(C)cc(C)c2)C(C)(C)C)c1C` reads “inactive”; that for `CC(C)N(C(=O)SCC(Cl)=C(Cl)Cl)C(C)C`, “inactive”.
The same measure, in the same setting: the result for `CCOC(=O)CC(SP(=O)(OC)OC)C(=O)OCC` (centres undefined) reads “inactive”; that for `CC1=NNC(=O)N(/N=C/c2cccnc2)C1`, “inactive”.
The same measure, in the same setting: the result for `CCOP(=O)(NC(C)C)Oc1ccc(SC)c(C)c1` (centres undefined) reads “inactive”; that for `CCOP(=S)(OCC)SCCSCC`, “inactive”; that for `Nc1c(Cl)cc([N+](=O)[O-])cc1Cl`, “inactive”.
Consider `CNC(=O)ON=C(SC)C(=O)N(C)C`, for which the compound was called inactive.
Regarding `N#CSCSC#N`, the compound was classed as inactive.
As for `CC(C1CC1)C(O)(Cn1cncn1)c1ccc(Cl)cc1` (centres undefined), the result was inactive.
The same measure, in the same setting: the result for `Cc1cc(C2CC2)nc(Nc2ccccc2)n1` reads “inactive”.
As for `CCCCOC(=O)c1ccccc1C(=O)O`, the compound was called inactive.
Consider `COc1ccc(C(=CC(=O)N2CCOCC2)c2ccc(Cl)cc2)cc1OC`, for which the outcome was inactive.
Regarding `CNc1cnn(-c2cccc(C(F)(F)F)c2)c(=O)c1Cl`, the result was inactive.
`CSc1nnc(C(C)(C)C)c(=O)n1N`: the result was inactive.
Turning to `CCCCN(CC)c1c([N+](=O)[O-])cc(C(F)(F)F)cc1[N+](=O)[O-]`, the outcome was inactive.

For another test, the target named is PGR (gene 5241) (UniProt P06401). In words: NVS_NR_hPR: NovaScreen (NVS) Nuclear Receptor Binding Assay for human Progestron Receptor (PR) (AID 2283360).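 Further: active means loss of bound radioligand signal versus DMSO baseline.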 Put shortly:
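Competitive displacement of a labelled radioligand from T47D-derived receptor protein is measured in a cell-free format. Initial testing uses 25 uM in duplicate, with positive and negative controls on every plate.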
On to `CCOP(=S)(OCC)Oc1ccc([N+](=O)[O-])cc1`, for which the AC50 was 14.6 µM (active).
For the compound `CCOC(=O)CC(SP(=O)(OC)OC)C(=O)OCC` (centres undefined), the compound was called inactive.
Still for that read-out and setting: the result for `CNC(=O)ON=C(SC)C(=O)N(C)C` reads “inactive”; that for `CC(C1CC1)C(O)(Cn1cncn1)c1ccc(Cl)cc1` (centres undefined), “inactive”; that for `CNc1cnn(-c2cccc(C(F)(F)F)c2)c(=O)c1Cl`, “inactive”.
Turning to `CCCCN(CC)c1c([N+](=O)[O-])cc(C(F)(F)F)cc1[N+](=O)[O-]`, the outcome was inactive.

For the next test, the target named is human Thyroid Receptor Alpha (TRa), THRA (gene 7067) (UniProt P10827). In words: NVS_NR_hTRa_Antagonist: NovaScreen (NVS) Nuclear Receptor Binding Assay for human Thyroid Receptor Alpha Antagonism (TRa) (AID 2283362). Put shortly: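 AlphaLISA chemiluminescent immunoassay readout, taken 1 h post-dosing in a cell-free system with extracted protein. Activity was scored as signal loss against DMSO negative control, from duplicate single-concentration (25 uM) testing followed by concentration-response follow-up.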
Chain of human Thyroid Receptor Alpha (TRa), THRA (gene 7067) (P10827 whole entry, looked up): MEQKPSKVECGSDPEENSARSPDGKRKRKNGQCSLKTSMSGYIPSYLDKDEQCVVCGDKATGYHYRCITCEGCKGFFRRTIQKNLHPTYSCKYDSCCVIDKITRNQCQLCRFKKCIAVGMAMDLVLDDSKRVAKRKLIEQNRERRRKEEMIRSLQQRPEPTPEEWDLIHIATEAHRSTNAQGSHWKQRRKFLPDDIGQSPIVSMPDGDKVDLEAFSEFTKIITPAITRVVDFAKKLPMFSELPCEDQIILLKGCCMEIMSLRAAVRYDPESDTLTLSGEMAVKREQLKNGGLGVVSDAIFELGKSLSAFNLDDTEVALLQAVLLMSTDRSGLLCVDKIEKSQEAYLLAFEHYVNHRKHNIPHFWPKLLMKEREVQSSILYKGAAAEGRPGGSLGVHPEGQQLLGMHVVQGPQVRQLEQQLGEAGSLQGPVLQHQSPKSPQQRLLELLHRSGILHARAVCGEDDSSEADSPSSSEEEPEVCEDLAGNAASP
As to `CC(C)N(C(=O)SCC(Cl)=C(Cl)Cl)C(C)C`, the result was inactive.
On to `CCOP(=S)(OCC)Oc1ccc([N+](=O)[O-])cc1`, for which the outcome was inactive.
As for `CCOC(=O)CC(SP(=O)(OC)OC)C(=O)OCC` (centres undefined), the compound was called inactive.
Take `CNC(=O)ON=C(SC)C(=O)N(C)C`: the outcome was inactive.
Still for that read-out and setting: the result for `CC(C1CC1)C(O)(Cn1cncn1)c1ccc(Cl)cc1` (centres undefined) reads “inactive”; that for `CCCCN(CC)c1c([N+](=O)[O-])cc(C(F)(F)F)cc1[N+](=O)[O-]`, “inactive”.

The target of another test is Glucocorticoid receptor (Homo sapiens) (UniProt P04150). As to the kind of experiment: NVS_NR_hGR: NovaScreen (NVS) Nuclear Receptor Binding Assay for human Glucocorticoid Receptor (GR) (AID 2283363).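 On AC50: activity is loss of specific radioligand binding signal relative to DMSO.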 Put shortly:
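Competitive displacement of a labelled ligand was measured on cell-free receptor preparations after 16 h exposure. Initial testing used 25 uM in duplicate with plate controls; confirmed actives went into concentration series.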
Take `CC(C)N(C(=O)SCC(Cl)=C(Cl)Cl)C(C)C`: the compound was classed as inactive.
On to `CCOP(=S)(OCC)Oc1ccc([N+](=O)[O-])cc1`, for which the concentration at half-maximal activity (AC50) is 6.96 µM (active).
With `CCOP(=S)(OCC)SCCSCC`, the call was inactive.
`COc1ccc(C(=CC(=O)N2CCOCC2)c2ccc(Cl)cc2)cc1OC`: the half-maximal activity concentration (AC50) is 13.4 µM (active).
In the case of `CNc1cnn(-c2cccc(C(F)(F)F)c2)c(=O)c1Cl`, the outcome was inactive.
Take `CCCCN(CC)c1c([N+](=O)[O-])cc(C(F)(F)F)cc1[N+](=O)[O-]`: the result was inactive.
